Inconclusive results are not listed. Values without a mark were called inactive. The source made the active and inactive calls. Calls come from the whole dose curve; as a rule, active = well fitted inhibition curve with a large enough effect; inconclusive = small, poorly fitted or top-dose-only effect; inactive = flat fitted curve, though single readings scatter. *1 amine or outer side, *2 acyl side, *3 side chain or, on linkers, in order; H or OH if unused. Where a SMILES comes first, the peptide text is derived from it. Bridges are numbered along the chain shown (N, C = ends). [ ]: non-standard residue; d: D form. The star is where a group is joined. ξ: configuration not given here. ξhTyr(3S-OH,4S-OH,3'-OSO3H) = NC(C(=O)O)[C@H](O)[C@@H](O)c1ccc(O)c(OS(=O)(=O)O)c1; Orn(4R-OH,5R-OH) = O=C([C@H](C[C@@H](O)[C@@H](O)N[*:3])N[*:1])[*:2]; X2 = CCCCCOc1ccc(-c2cc(-c3ccc(C(=O)*)cc3)no2)cc1; X3 = C[C@H]1CN([*:1])C(C(=O)[*:2])[C@H]1O; ξGln(3R-OH) = NC(=O)C[C@@H](O)C(N)C(=O)O; ξPro(4R-OH) = O=C(O)C1C[C@@H](O)CN1; ξThr(3R) = C[C@@H](O)C(N)C(=O)O
% is set by controls: 0 for no effect and ±100 for the full control effect.

The assay relates to NIH3T3. The assay can be described thus: Cytotoxic Profiling of Annotated Libraries Using Quantitative High-Throughput Screening (AID 1296008). Note: nearly all actives have a fitted effect of over 60% in size. Conditions: Five cell lines viability, CellTiter-Glo ATP luminescence, 48-72 h; max response: stronger effect = lower value. A digest of the protocol: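 Cytotoxicity was measured as CellTiter-Glo ATP luminescence, read after 10 min at room temperature. Compound treatment of the cells lasted 48 or 72 hr at 37 degrees Celsius in a qHTS format.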
Turning to `O=C(O)CC1CCC(c2ccc(-c3ccc(Nc4ccc(C(F)(F)F)nc4)cn3)cc2)CC1` (configuration not stated), the max response was 2.56%.
Still for that read-out and setting: the value for `COC(=O)[C@@H](NC(=O)[C@H](CC(C)C)NC(=O)N(Cc1ccccc1)C[C@@H](O)[C@H](Cc1ccccc1)NC(=O)OC(C)(C)C)C(C)C` was -6.39%.
On to `CC(O)C(O)/C=C/C=C/C(=O)O[C@@H]1C=C(C(=O)O)[C@](O)(CO)[C@@]2(C)CCCC(C)(C)[C@H]12` (some centres not stated), for which the outcome was inactive.
In the case of `CCCCCOc1ccc(-c2cc(-c3ccc(C(=O)N[C@H]4C[C@@H](O)[C@@H](O)NC(=O)C5[C@@H](O)[C@@H](C)CN5C(=O)C([C@H](O)CC(N)=O)NC(=O)C([C@H](O)[C@@H](O)c5ccc(O)c(OS(=O)(=O)O)c5)NC(=O)C5C[C@@H](O)CN5C(=O)C([C@@H](C)O)NC4=O)cc3)no2)cc1` (stereo partly drawn) (X2-[Orn(4R-OH,5R-OH)][ξThr(3R)][ξPro(4R-OH)][ξhTyr(3S-OH,4S-OH,3'-OSO3H)][ξGln(3R-OH)][X3]; lactam 1-C), the max response is 3.77%.
On to `CC(C)=C1CC2C(CCC2(C)O)C(C)(O)CC1=O` (configuration not stated), for which the result was inactive.
On the same count and under the same terms, the value for `C[C@]1(OC(=O)/C=C/c2ccc(O)cc2)C[C@@H](O)[C@]2(O)C=CO[C@@H](O[C@@H]3O[C@H](CO)[C@@H](O)[C@H](O)[C@H]3O)C12` (some centres not stated) was “inactive”; that for `Cc1cc(-n2c(=O)[nH]c(=O)n(C)c2=O)ccc1Oc1ccc(SC(F)(F)F)cc1` was “inactive”.
As to `C/C=C/C=C/C=C/C(=O)OC1C=C2C(O)OC(=O)[C@]2(O)[C@@]2(C)CCCC(C)(C)[C@H]12` (some centres not stated), the max response was 3.08%.
In the case of `O=C(/C=C/c1ccc(O)cc1)OC[C@H]1O[C@@H](O/C(=C\c2ccccc2)C(=O)O)[C@H](O)[C@@H](O)[C@@H]1O`, the max response is 4.52%.
On the same count and under the same terms, in the case of `C=C(CO)C(=O)O[C@H]1C[C@@]23O[C@@H]2CC/C(=C/[C@H]2OC(=O)C(=C)[C@H]12)CO[C@H]3O` it was 2.84%; in that of `CC(C)CC(c1c(O)c(C=O)c(O)c(C=O)c1O)C1CCC(C)(O)C2CC(C(C)(C)O)CCC12C` (configuration not stated), 0.233%; in that of `COC(=O)C1=COC(OC2OC(CO)C(O)C(O)C2O)C2C(C)C(OC(C)=O)C(OC(=O)c3ccccc3)C12` (configuration not stated), -45.7%.
`C=C1CCC2C(C)(C(=O)OC)CCCC2(C)C1CCC1=CCOC1=O` (configuration not stated): the compound was called inactive.
For the compound `Cc1cc(CNC(=O)c2cc(C(=O)NCc3ccc(F)c(C)c3)ncn2)ccc1F`, the result was inactive.
Regarding `Cc1occc1C(=O)n1ccnc1`, the result was inactive.
On the same count and under the same terms, the value for `O=C(O)C1(c2ccc(-c3ccc(Cl)c(Cl)c3)c(F)c2)CC1` was “inactive”.
For `CC(=O)OC[C@]12[C@H](OC(C)=O)[C@H](OC(=O)c3ccccc3)[C@@H]3[C@@H](OC(C)=O)[C@]1(OC3(C)C)[C@H](C)C[C@H](OC(=O)c1ccccc1)[C@@H]2OC(=O)c1ccccc1`, the max response is -7.63%.

(Values after PubChem BioAssay (NCATS).)
